Measured potencies and affinities stand elsewhere.
Target: Protein S100-A4 (Homo sapiens) (UniProt P26447)
Experiment: S100A4-myosin IIA binding inhibitor potency, dose response, biochemical, fluorescence polarization, cherry-picked hits (AID 687001);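 further: 0% = DMSO neutral control wells and -100% = TFP positive control wells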
Settings: FP, S100A4/TAMRA-myosin IIA peptide binding; series mostly up to 11 µM; activity change, negative = inhibition: at the top concentration;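 active means signal-lowering compounds whose fitted half-maximal concentration is at or below twice the top tested dose in every run; inconclusive means runs disagree, flat 30 to 70% inhibition, or poor curve fit; inactive means the rest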

Chain of Protein S100-A4 (Homo sapiens) (P26447 whole entry, looked up): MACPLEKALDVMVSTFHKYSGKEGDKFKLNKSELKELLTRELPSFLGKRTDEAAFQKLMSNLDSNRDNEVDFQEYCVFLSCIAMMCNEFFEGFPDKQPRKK

Activity change, negative = inhibition, inactive:
Cc1ccc(S(=O)(=O)n2cccc2C)cc1 0.742%
CC1Cc2ccccc2N1NC(=O)c1ccc(Cl)c(S(N)(=O)=O)c1 (centres undefined) -3.85%
Cc1ccc(-c2ccc(=O)n(Cc3ccc(F)cc3)n2)cc1 1.36%
CN1c2ccc(-c3ccccc3)cc2[C@@H]2[C@@H](CCN2C(=O)c2cccc(F)c2)[C@@H]1CO 3.83% [at 10 µM]
CCCN1[C@H](CO)[C@H](c2ccc(C3=CCCCC3)cc2)[C@@H]1CNS(C)(=O)=O 7.85%
CC(C)NC(=O)COc1coc(CN2CCN(c3ccccc3)CC2)cc1=O -3.46%
CC(=O)N1CC(C)Oc2ccc(S(=O)(=O)NC(CC(=O)O)c3cc(C)ccc3C)cc21 (centres undefined) 0.235%
O=C(C[C@@H]1CC[C@@H](NC(=O)CC2CC2)[C@H](CO)O1)NCc1ccc(Cl)cc1 3.57%
CC1(C)Cc2cccc(OCC(=O)N3CCN(c4cccc(C(F)(F)F)c4)CC3)c2O1 -1.22%
Nc1nc(SCC(=O)c2ccc(Cl)cc2)c2ncn(C3OC(CO)C(O)C3O)c2n1 (centres undefined) -1.28%
Cc1noc(C)c1S(=O)(=O)N(C)C[C@H]1Oc2ccc(N(C)C)cc2CC(=O)N([C@H](C)CO)C[C@H]1C -3.08% [at 10 µM]
C[C@@H]1CN([C@H](C)CO)C(=O)CCCn2cc(nn2)CO[C@H]1CN(C)S(C)(=O)=O -4.05%
CCC(Sc1nc2ccncc2[nH]1)C(=O)Nc1ccc(C)c(Cl)c1 (centres undefined) -0.285%
O=C(Nc1ccc2c(c1)CN(Cc1ccco1)CC2)C1CCCO1 (centres undefined) 8.73%
COCC(=O)N1[C@H](CO)[C@@H](c2ccccc2)C12CN(C(=O)Cc1ccccn1)C2 8.22%
O=C1CN(C(=O)COc2c(F)c(F)cc(F)c2F)c2ccccc2N1 1.81%
Cc1ccc(S(=O)(=O)Nc2ccc3c(c2)C(=O)N([C@H](C)CO)C[C@@H](C)[C@@H](CN(C)C(=O)NC(C)C)OCCCC[C@@H](C)O3)cc1 4.8%
Cc1nonc1NC(=O)CSc1nnc(N)s1 -1.66%
CCOC(=O)C1(C)CCN1C(=O)c1csnn1 (centres undefined) -0.883%
C=CCSc1n[nH]c(-c2cccs2)n1 -1.92%
CO[C@@H]1CC[C@H]2CCOc3c(C#N)cccc3C(=O)N(C)C[C@H](C)C(=O)N(C)C[C@H]1O2 -3.09%
CCC1(c2ccc(F)cc2)NC(=O)N(CC(=O)N2CCc3ccccc3C2)C1=O (centres undefined) 1.7%
C[C@H](NC(=O)C[C@@H]1CC[C@H](NC(=O)C2CCOCC2)[C@@H](CO)O1)c1ccccc1 3.41%
O=C(NCc1ccncc1)C1CCCN(S(=O)(=O)c2cc(Cl)ccc2Cl)C1 (centres undefined) 0.229%

— PubChem BioAssay AID687001 (Broad Institute, 2013)
